Among the data in ChEMBL document CHEMBL3988442, “University of Dundee, Small-Polar-MMV Screening Library” (2021) are Percent Effect values, retold here.

For some of these results: Results with a measured potency or affinity are listed apart.

Set-up in all cases: scale not given: direction of the effect not stated beside the values
For assay [1], the target named is Protein translocase subunit SecA (Escherichia coli (strain K12)) (UniProt P10408). Put plainly: Assay to Identify E. coli SecA ATPase Inhibitors. It counts as functional. The settings on record: 30 µM.
Chain of Protein translocase subunit SecA (Escherichia coli (strain K12)) (P10408 whole entry): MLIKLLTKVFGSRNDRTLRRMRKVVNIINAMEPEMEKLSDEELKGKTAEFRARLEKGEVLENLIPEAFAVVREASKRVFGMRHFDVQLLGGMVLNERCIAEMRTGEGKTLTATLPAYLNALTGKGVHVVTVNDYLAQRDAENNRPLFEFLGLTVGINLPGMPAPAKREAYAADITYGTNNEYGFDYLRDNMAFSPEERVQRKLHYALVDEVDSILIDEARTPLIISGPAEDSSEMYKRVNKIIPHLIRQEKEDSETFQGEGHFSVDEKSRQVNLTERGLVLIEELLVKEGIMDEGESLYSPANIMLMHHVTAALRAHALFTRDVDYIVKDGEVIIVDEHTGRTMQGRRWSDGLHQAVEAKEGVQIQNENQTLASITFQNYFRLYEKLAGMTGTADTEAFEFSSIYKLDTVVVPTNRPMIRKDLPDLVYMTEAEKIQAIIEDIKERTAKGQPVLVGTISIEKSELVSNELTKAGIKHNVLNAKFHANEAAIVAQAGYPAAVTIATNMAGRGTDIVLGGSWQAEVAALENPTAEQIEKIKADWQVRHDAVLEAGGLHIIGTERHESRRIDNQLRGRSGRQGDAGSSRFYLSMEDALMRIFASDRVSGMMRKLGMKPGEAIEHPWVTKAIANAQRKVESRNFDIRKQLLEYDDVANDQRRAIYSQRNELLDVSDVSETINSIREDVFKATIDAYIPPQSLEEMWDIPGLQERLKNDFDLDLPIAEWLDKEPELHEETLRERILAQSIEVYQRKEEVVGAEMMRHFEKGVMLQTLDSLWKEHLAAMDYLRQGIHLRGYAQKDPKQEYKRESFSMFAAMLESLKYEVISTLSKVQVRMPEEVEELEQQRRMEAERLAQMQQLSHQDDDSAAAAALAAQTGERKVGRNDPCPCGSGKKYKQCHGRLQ
In assay [2] the target is T1, Ubiquitin-activating enzyme e1, putative (Leishmania donovani (strain BPK282A1)) (UniProt E9BSI1).
T1 sequence (whole entry): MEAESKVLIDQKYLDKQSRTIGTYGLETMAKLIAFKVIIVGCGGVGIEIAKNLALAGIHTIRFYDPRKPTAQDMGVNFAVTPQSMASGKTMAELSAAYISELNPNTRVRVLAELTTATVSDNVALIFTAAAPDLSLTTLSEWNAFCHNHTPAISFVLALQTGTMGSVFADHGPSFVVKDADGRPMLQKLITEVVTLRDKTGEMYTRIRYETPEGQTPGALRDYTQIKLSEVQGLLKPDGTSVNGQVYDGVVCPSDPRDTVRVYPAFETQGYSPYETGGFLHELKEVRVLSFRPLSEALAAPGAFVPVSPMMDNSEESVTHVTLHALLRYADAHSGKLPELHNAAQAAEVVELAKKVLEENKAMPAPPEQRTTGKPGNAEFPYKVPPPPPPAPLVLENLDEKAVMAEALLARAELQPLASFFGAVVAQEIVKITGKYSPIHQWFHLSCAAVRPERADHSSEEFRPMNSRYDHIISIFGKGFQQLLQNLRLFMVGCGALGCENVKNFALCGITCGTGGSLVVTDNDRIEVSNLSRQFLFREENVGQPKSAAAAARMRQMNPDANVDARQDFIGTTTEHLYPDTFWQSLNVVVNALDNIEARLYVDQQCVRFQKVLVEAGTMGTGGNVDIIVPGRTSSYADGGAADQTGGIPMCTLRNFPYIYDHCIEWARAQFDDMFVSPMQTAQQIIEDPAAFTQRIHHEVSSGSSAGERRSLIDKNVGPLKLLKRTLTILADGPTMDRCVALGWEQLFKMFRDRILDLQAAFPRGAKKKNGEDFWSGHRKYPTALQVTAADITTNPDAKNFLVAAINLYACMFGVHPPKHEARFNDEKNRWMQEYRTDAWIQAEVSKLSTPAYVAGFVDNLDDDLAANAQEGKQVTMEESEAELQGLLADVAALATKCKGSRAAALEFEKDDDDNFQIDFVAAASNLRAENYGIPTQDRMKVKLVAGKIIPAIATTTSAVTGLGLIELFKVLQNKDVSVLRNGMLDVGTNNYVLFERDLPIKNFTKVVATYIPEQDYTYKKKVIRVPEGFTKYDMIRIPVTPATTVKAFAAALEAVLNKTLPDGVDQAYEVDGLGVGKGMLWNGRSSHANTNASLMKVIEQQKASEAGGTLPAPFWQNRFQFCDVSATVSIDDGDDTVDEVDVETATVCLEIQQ
Description: Leishmania donovani Ubiquitin Activating Enzyme (LdE1). It counts as functional. The following applies: 30 µM.

For assay [3], the target named is AMP-activated protein kinase, AMPK (Homo sapiens) (UniProt P54646+O43741+P54619+Q9UGJ0+Q9Y478+Q13131+Q9UGI9). Description: AMP-dependent Kinase enzyme assay. An in vitro enzyme assay that detects ADP turnover that is directly proportional to AMPK activity. This uses naive AMPK that is activated during the assay with MK-8722. The format is functional. The settings on record: 30 µM.

Assay [4] deals with Sialic acid-binding Ig-like lectin 9 (Homo sapiens) (UniProt Q9Y336). Put plainly: Hs-Siglec9 ALPHAscreen SOP 20170721. The following applies: 10 µM.
Chain of Sialic acid-binding Ig-like lectin 9 (Homo sapiens) (Q9Y336 whole entry): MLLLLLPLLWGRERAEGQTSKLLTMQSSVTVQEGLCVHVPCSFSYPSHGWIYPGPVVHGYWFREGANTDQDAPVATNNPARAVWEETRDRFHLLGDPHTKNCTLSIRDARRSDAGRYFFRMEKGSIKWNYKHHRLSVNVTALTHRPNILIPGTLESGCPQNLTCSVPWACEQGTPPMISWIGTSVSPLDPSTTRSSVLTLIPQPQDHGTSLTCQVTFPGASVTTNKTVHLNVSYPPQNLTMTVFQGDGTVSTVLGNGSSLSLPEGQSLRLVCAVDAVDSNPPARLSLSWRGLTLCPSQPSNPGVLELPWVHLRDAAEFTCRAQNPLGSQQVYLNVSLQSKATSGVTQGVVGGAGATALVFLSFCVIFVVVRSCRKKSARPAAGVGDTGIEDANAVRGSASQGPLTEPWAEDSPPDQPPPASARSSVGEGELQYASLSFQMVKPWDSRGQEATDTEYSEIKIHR
The test system of assay [5] is Trypanosoma cruzi. Put plainly: Trypanosoma cruzi phosphomannomutase and mannose-1-phosphate guanylyltransferase assay. The format is functional. The settings on record: 10 µM.
In assay [6] the target is T2, Arginase-2, mitochondrial (Homo sapiens) (UniProt P78540).
T2 sequence (whole entry): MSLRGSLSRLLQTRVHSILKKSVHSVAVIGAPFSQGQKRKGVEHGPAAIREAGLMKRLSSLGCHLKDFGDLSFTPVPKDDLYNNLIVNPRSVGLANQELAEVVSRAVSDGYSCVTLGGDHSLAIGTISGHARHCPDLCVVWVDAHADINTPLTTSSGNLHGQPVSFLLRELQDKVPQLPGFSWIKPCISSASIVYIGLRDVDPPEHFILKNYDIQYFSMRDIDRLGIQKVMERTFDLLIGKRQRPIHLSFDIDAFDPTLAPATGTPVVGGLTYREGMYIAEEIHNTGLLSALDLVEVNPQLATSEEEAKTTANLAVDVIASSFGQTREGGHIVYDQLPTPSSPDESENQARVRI
Put plainly: in vitro enzyme assay to detect the production of urea directly proportional to the activity of Arginase II. Also: in the data most compounds retested in dose-response had high values. The format is functional. The following applies: 33.3 µM.

Assay [7] deals with T3, Proteasome subunit beta (Trypanosoma cruzi) (UniProt O96673).
T3 sequence (whole entry): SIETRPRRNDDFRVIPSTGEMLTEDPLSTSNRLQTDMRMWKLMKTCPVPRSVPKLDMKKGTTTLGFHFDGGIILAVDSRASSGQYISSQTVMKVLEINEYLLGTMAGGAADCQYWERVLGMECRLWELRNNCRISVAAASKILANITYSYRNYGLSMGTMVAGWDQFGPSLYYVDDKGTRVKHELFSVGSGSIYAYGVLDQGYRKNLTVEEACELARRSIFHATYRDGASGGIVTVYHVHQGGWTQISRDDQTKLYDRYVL
Description: Trypanosoma cruzi proteasome chymotrypsin-like activity (TcProtChymo) assay. Also: in the data most compounds retested in dose-response had high values. The format is functional. The settings on record: 9.37 µM.

For assay [8], the species on record is Homo sapiens. Description: To identify inhibition of the IFN signalling (Jak-Stat) pathway via expression of an eGFP reporter gene under the control of an IFN-stimulated response element (ISRE) containing MxA promoter. It counts as functional. The following applies: 30 µM. (A reporter such as luciferase makes a cellular process visible.)
The target in assay [9] is T4, Tyrosyl-tRNA synthetase, putative (Trypanosoma cruzi (strain CL Brener)) (UniProt Q4DSP6).
T4 sequence (whole entry): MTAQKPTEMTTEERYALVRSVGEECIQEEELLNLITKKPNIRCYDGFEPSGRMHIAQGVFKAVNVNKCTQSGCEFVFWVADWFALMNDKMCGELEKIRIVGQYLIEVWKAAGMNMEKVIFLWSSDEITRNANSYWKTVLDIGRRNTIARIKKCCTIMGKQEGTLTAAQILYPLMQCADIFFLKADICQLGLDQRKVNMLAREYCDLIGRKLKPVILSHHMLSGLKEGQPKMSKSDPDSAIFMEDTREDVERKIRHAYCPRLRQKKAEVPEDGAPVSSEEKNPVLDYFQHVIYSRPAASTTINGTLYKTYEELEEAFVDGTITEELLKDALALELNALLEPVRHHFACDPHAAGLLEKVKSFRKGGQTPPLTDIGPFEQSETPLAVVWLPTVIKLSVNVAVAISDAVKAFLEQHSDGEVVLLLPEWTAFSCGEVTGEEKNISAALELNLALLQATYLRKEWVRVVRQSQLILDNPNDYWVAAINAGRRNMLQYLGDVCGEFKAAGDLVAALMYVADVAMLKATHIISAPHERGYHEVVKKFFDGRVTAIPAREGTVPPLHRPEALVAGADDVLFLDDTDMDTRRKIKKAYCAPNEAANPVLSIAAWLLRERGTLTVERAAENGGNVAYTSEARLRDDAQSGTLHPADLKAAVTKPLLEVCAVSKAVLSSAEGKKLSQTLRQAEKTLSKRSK
Put plainly: Trypanosoma cruzi tyrosyl tRNA synthetase (TcYRS) _High Tyrosine SOP. Also: in the data most compounds retested in dose-response had high values. The following applies: 30 µM. It counts as functional.

Assay [10] deals with T4, Tyrosyl-tRNA synthetase, putative (Trypanosoma cruzi (strain CL Brener)). Description: Trypanosoma cruzi tyrosyl tRNA synthetase (TcYRS) SOP. The format is functional. The settings on record: 30 µM.
The target in assay [11] is Chromo domain-containing protein 1 (Saccharomyces cerevisiae (strain ATCC 204508 / S288c) (Baker's yeast)) (UniProt P32657). Put plainly: ScCHD-1 Enzyme Inhibition Assay. Also: in the data most compounds retested in dose-response had high values. The format is functional. The following applies: 30 µM.
Chain of Chromo domain-containing protein 1 (Saccharomyces cerevisiae (strain ATCC 204508 / S288c) (Baker's yeast)) (P32657 whole entry, the tested form may be a part): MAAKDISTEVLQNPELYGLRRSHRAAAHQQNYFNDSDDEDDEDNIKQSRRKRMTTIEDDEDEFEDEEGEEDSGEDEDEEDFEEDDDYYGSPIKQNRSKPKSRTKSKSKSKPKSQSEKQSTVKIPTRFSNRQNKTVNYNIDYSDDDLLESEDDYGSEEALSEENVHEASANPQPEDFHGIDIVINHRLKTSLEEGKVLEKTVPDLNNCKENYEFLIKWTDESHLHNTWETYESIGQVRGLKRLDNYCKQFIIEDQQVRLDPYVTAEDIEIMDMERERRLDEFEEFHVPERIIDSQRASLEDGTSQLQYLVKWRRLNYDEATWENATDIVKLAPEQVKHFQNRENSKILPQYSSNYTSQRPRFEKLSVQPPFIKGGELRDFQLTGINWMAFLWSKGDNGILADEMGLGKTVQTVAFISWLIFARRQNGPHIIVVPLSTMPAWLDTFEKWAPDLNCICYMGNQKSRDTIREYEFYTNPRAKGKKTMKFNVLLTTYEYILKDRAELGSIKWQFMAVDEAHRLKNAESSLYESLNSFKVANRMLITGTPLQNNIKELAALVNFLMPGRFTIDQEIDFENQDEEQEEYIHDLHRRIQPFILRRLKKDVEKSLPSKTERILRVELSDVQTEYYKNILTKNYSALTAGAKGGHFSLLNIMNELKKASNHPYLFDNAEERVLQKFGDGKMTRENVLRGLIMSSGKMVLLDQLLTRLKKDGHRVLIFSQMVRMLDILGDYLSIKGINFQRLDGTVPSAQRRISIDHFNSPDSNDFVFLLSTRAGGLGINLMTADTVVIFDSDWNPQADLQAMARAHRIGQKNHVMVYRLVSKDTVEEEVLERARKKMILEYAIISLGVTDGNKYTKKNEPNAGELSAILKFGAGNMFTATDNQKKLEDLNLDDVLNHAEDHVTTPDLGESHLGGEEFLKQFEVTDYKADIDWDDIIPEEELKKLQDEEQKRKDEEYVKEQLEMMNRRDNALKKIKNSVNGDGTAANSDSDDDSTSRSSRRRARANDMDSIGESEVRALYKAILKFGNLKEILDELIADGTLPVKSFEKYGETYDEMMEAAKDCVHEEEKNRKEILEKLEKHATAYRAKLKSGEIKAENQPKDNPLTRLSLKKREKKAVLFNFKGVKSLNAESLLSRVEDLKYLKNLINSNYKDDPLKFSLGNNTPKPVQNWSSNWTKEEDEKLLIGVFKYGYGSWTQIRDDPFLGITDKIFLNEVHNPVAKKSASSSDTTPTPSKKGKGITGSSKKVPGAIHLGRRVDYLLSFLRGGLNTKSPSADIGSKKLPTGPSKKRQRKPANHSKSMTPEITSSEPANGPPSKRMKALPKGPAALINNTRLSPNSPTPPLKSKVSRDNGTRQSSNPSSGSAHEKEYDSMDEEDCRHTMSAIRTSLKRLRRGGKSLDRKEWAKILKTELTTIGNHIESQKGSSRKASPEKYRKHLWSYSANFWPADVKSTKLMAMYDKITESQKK

On to `Cc1cccc(-c2noc(CN3CC(n4cc(C)cn4)C3)n2)c1`, for which the Percent Effect in [1] was -0.775%; in assay [2], -13%; in assay [3], -3.33%; in assay [4] it was 7.4%; in assay [5], 5.24%; in assay [6] it was -2.85%. Moreover, the Percent Effect is 27.4% in [7]; 26.4% in assay [8]; 1.94% in assay [9]; 14.6% in assay [10]; -5.58% in assay [11].

Regarding `Cc1cn2nc(N3CCCC3Cn3nc(C)cc3C)sc2n1` (stereo unspecified), the Percent Effect in [1] is -2.86%; in [2], 6.33%; in assay [3], 3.5%; in assay [4], 0.585%; in assay [5], 1.74%; in assay [6], -0.645%. In addition, the Percent Effect in assay [7] was 9.43%; in assay [8] it was 19.6%; in assay [9], 4.17%; in assay [10], 7.59%; in [11] it was -20%.

For `CC(=O)N1CCN(CCNS(=O)(=O)c2ccc(C)c(F)c2)CC1`, the Percent Effect is -5.17% in assay [1]; 18.4% in [2]; -1.98% in assay [3]; -13.7% in assay [4]; 3.41% in assay [5]; 1.18% in [6]. The Percent Effect in [7] is 7.96%; in assay [8], 3.39%; in [9] it was -1.06%; in assay [10] it was 13%; in assay [11], -13.1%.

For `CC(C)c1noc(CCCC(=O)N2CCC(Cc3cccnc3)CC2)n1`, the Percent Effect in assay [1] is 1.54%; in assay [2], -2.53%; in assay [3] it was 1.06%; in assay [4] it was 8.41%; in assay [5] it was -6.14%; in [6], 4.18%. Besides, the Percent Effect was -2.05% in [7]; 16.4% in assay [8]; 0.493% in assay [9]; -3.8% in [10]; -3.44% in [11].

Consider `O=C1CCSCC(C(=O)N2CCOCC2)N1` (stereo unspecified), for which the Percent Effect in assay [1] was -5.1%; in assay [2] it was 2.74%; in assay [3], -1.73%; in assay [4] it was -8.51%; in [5] it was -2.74%; in assay [6], -0.455%. Also, the Percent Effect in assay [7] was determined as 5.5%; in assay [8] it was 16%; in assay [9], 2.15%; in assay [10], 7.5%; in assay [11] it was 0.585%.

Consider `CCc1nc2n(n1)CC(Nc1cc(C)nc3ncnn13)CC2` (stereo unspecified), for which the Percent Effect in assay [1] was -3.29%; in [2] it was 8.22%; in assay [3] it was -10.8%; in assay [4], 12.4%; in assay [5], 5.68%; in assay [6] it was 8.64%. Also, the Percent Effect is 14.4% in assay [7]; 18.4% in assay [8]; 3.23% in [9]; 12.5% in assay [10]; -7.89% in assay [11].

On to `CCOCC1CN(C)Cc2cnn(CC3CCCC3)c21` (stereo unspecified), for which the Percent Effect stood at 0.927% in assay [1]; 5.48% in [2]; 0.312% in assay [3]; 7.92% in assay [4]; 7.14% in assay [5]; 2% in [6]. The Percent Effect was 9.68% in assay [7]; -29.3% in assay [8]; 7.29% in assay [9]; 11.1% in assay [10]; -3.7% in assay [11].

As to `Cc1ncc2c(n1)CN(CC(=O)Nc1ccncc1)CC2`, the Percent Effect in [1] is -2.13%; in assay [2], 15.8%; in assay [3], -33.9%; in [4] it was 3.22%; in assay [5], 4.01%; in [6], -1.44%. For the same compound, the Percent Effect is 6.85% in assay [7]; 17.2% in assay [8]; 15.3% in assay [9]; 23.5% in assay [10]; -7.12% in [11].

For `O=C(c1cnc(COc2ccccc2)nc1O)N1CCOCC1`, the Percent Effect was -3.01% in [1]; 4.17% in assay [2]; -4.14% in assay [3]; -9.54% in assay [4]; -1.07% in [5]; -0.442% in [6]. Further, the Percent Effect in [7] was 8.77%; in assay [8], 16.1%; in assay [9] it was 2.1%; in assay [10], 2.56%; in [11] it was -1.09%.

In the case of `Cn1ccnc1-c1cccc(NC(=O)NCCN2CCOCC2)c1`, the Percent Effect was -4.99% in [1]; 15.3% in [2]; -5.8% in [3]; 16.5% in assay [4]; 4.57% in assay [5]; 16.3% in [6]. The Percent Effect in assay [7] was 10.9%; in assay [8], 9.44%; in assay [9], 5.26%; in [10], 10.3%; in assay [11], -4.33%.

On to `CN(C)c1ccc(CN(CCCn2ccnc2)Cc2c[nH]cn2)cc1`, for which the Percent Effect was -6.31% in assay [1]; 17.6% in assay [2]; -10.4% in [3]; 5.43% in assay [4]; 3.16% in [5]; -6.26% in [6]. Also, the Percent Effect in assay [7] is 12.5%; in [8], 8.69%; in assay [9] it was 8.6%; in [10], 19.5%; in assay [11] it was -30.5%.
